Reference: PubChem BioAssay AID1159580 (chemical genetic matrix, 2015)
Values joined by “and” are separate entries in the source; they are usually repeats but may differ in a detail not shown here. Equal entries are not always repeated. About 2,000 (36%) of roughly 5,500 compounds were called active. Not shown: some 18% with an inconclusive outcome. No stated cut-off is given here; in the data, active means normalized growth mostly below about 0.91 (no sharp cut-off); inconclusive means no clear call, values can overlap the other calls; inactive means mostly above about 0.92. Some of the results follow.

Assay: chemical genetic growth profiling, strain panel (AID 1159580);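 further: tested at 20 µM; growth read once vehicle control cultures reached saturation at 30 °C; 1 = growth at the plate median or of vehicle wells; lower values mean less growth of the strain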
Details: S. cerevisiae deletion strains, growth OD

Measured: normalized growth

C=C1C(C2(C)C=CC(=O)C(C)(C)C2CC(=O)OC)CC[C@@]2(C)[C@H](c3ccoc3)OC(=O)C3OC132 (stereo not given in full)
active: locus YGL253W, strain hxk2, active compounds read low 0.91
inactive: locus YAL021C, strain ccr4, active compounds read low 1.02 | locus YAL026C, strain drs2, active compounds read low 0.97 | locus YAL030W, strain snc1, active compounds read low 0.996 | locus YBL061C, strain skt5, active compounds read low 0.988 | locus YBR009C, strain hhf1, active compounds read low 1 | locus YBR021W, strain FUR4, active compounds read low 1.03 | locus YBR023C, strain chs3, active compounds read low 1 | locus YBR171W, strain sec66, active compounds read low 0.954 | locus YBR229C, strain ROT2, active compounds read low 0.957 | locus YBR231C, strain swc5, active compounds read low 0.976 | locus YBR279W, strain paf1, active compounds read low 0.999 | locus YCL011C, strain gbp2, active compounds read low 1 | locus YCL016C, strain dcc1, active compounds read low 1.03 | locus YCL029C, strain bik1, active compounds read low 0.977 | locus YCL061C, strain MRC1, active compounds read low 0.997 | locus YCL069W, strain vba3, active compounds read low 0.986 | locus YCR088W, strain abp1, active compounds read low 0.991 | locus YDL005C, strain med2, active compounds read low 0.997 | locus YDL035C, strain GPR1, active compounds read low 0.978 | locus YDL040C, strain nat1, active compounds read low 0.992 | locus YDL074C, strain BRE1, active compounds read low 0.969 | locus YDL101C, strain DUN1, active compounds read low 0.987 | locus YDL185W, strain tfp1, active compounds read low 0.956 | locus YDL192W, strain arf1, active compounds read low 0.985 | locus YDR001C, strain nth1, active compounds read low 0.992 | locus YDR069C, strain doa4, active compounds read low 0.966 | locus YDR101C, strain arx1, active compounds read low 0.97 | locus YDR137W, strain rgp1, active compounds read low 0.976 | locus YDR159W, strain sac3, active compounds read low 0.962 | locus YDR162C, strain NBP2, active compounds read low 0.982 | locus YDR195W, strain ref2 0.976 | locus YDR297W, strain sur2, active compounds read low 0.996 | locus YDR318W, strain mcm21, active compounds read low 0.99 | locus YDR334W, strain swr1, active compounds read low 0.966 | locus YDR335W, strain msn5, active compounds read low 1 | locus YDR388W, active compounds read low 0.977 | locus YDR392W, strain spt3, active compounds read low 0.942 | locus YDR502C, strain sam2, active compounds read low 0.979 | locus YEL003W, strain gim4, active compounds read low 0.983 | locus YEL037C, strain rad23, active compounds read low 0.989 | locus YEL061C, strain CIN8 (second series), active compounds read low 0.982 | locus YEL061C, strain CIN8, active compounds read low 0.995 | locus YER015W, strain faa2, active compounds read low 0.996 | locus YER016W, strain bim1, active compounds read low 0.989 | locus YER110C, active compounds read low 0.981 | locus YER111C, strain swi4, active compounds read low 0.972 | locus YER155C, strain BEM2 (second series), active compounds read low 1.01 | locus YER155C, strain BEM2, active compounds read low 0.995 | locus YER167W, strain BCK2, active compounds read low 0.985 | locus YFR010W, strain ubp6, active compounds read low 0.971 | locus YGL078C, strain dbp3, active compounds read low 0.978 | locus YGL086W, strain mad1, active compounds read low 1.01 | locus YGL167C, strain pmr1, active compounds read low 0.989 | locus YGL173C, strain kem1, active compounds read low 0.968 | locus YGL227W, strain vid30, active compounds read low 0.999 | locus YGL240W, strain doc1, active compounds read low 0.999 | locus YGL248W, strain PDE1, active compounds read low 0.995 | locus YGR135W, strain pre9, active compounds read low 1.02 | locus YGR229C, strain SMI1, active compounds read low 0.998 | locus YGR252W, strain gcn5, active compounds read low 0.984 | locus YHR013C, strain ard1, active compounds read low 0.993 | locus YHR027C, strain rpn1, active compounds read low 0.972 | locus YHR030C, strain SLT2, active compounds read low 0.991 and 0.976 | locus YHR079C, strain IRE1 (second series), active compounds read low 0.975 | locus YHR079C, strain IRE1, active compounds read low 0.978 | locus YHR094C, strain hxt1, active compounds read low 0.976 | locus YHR129C, strain ARP1, active compounds read low 0.992 | locus YHR142W, strain chs7, active compounds read low 1.02 | locus YHR200W, strain rpn10, active compounds read low 0.968 | locus YIL066C, strain RNR3, active compounds read low 0.974 | locus YIL073C, strain SPO22, active compounds read low 0.994 | locus YIL125W, strain kgd1, active compounds read low 0.978 | locus YIR030C, strain dcg1, active compounds read low 0.977 | locus YJL092W, strain hpr5, active compounds read low 0.973 | locus YJL095W, strain BCK1 (second series), active compounds read low 0.979 | locus YJL095W, strain BCK1, active compounds read low 1 and 0.987 | locus YJL115W, strain asf1, active compounds read low 0.98 | locus YJL129C, strain trk1, active compounds read low 0.961 | locus YJL134W, strain LCB3, active compounds read low 0.983 | locus YJL154C, strain vps35, active compounds read low 1.01 | locus YJL164C, strain tpk1, active compounds read low 1.03 | locus YJL166W, strain qcr8, active compounds read low 1 | locus YJL168C, strain set2, active compounds read low 0.994 | locus YJL187C, strain SWE1 (second series), active compounds read low 0.989 | locus YJR066W, strain TOR1, active compounds read low 0.932 | locus YJR075W, strain HOC1, active compounds read low 0.98 | locus YKL009W, strain mrt4, active compounds read low 0.986 | locus YKL068W, active compounds read low 0.989 | locus YKL085W, strain MDH1 (second series), active compounds read low 1 | locus YKL085W, strain MDH1, active compounds read low 1 | locus YKL160W, strain elf1, active compounds read low 1.05 | locus YKR001C, strain vps1, active compounds read low 0.992 | locus YKR026C, strain gcn3, active compounds read low 0.981 | locus YKR091W, strain srl3, active compounds read low 0.996 | locus YLL001W, strain dnm1, active compounds read low 0.967 | locus YLL026W, active compounds read low 0.984 | locus YLL041C, strain sdh2, active compounds read low 0.975 | locus YLR027C, strain aat2, active compounds read low 0.978 | locus YLR039C, strain RIC1, active compounds read low 0.92 | locus YLR058C, strain SHM2, active compounds read low 0.979 | locus YLR102C, strain apc9, active compounds read low 0.983 | locus YLR113W, strain HOG1, active compounds read low 0.991 | locus YLR221C, strain rsa3, active compounds read low 0.978 | locus YLR258W, strain gsy2, active compounds read low 1.02 | locus YLR262C, strain YPT6 (second series), active compounds read low 0.983 | locus YLR262C, strain YPT6, active compounds read low 0.933 | locus YLR268W, strain sec22, active compounds read low 0.959 | locus YLR320W, strain mms22, active compounds read low 1 | locus YLR342W, strain FKS1, active compounds read low 0.993 | locus YLR357W, strain rsc2, active compounds read low 0.978 | locus YLR370C, strain arc18, active compounds read low 0.963 | locus YLR371W, strain rom2, active compounds read low 0.972 | locus YLR384C, strain iki3, active compounds read low 1 | locus YLR418C, strain cdc73, active compounds read low 0.994 | locus YML016C, strain PPZ1, active compounds read low 0.978 | locus YML032C, strain rad52, active compounds read low 0.965 | locus YML120C, strain ndi1, active compounds read low 1.02 | locus YML124C, strain tub3, active compounds read low 0.988 | locus YMR058W, strain fet3, active compounds read low 0.994 | locus YMR078C, strain ctf18, active compounds read low 0.961 | locus YMR125W, strain sto1, active compounds read low 0.992 | locus YMR129W, active compounds read low 0.99 | locus YMR205C, strain PFK2, active compounds read low 1 | locus YMR223W, strain ubp8, active compounds read low 0.993 | locus YMR231W, strain pep5, active compounds read low 0.973 | locus YMR263W, strain SAP30, active compounds read low 0.972 | locus YMR307W, strain GAS1, active compounds read low 1.16 | locus YNL067W, strain RPL9B, active compounds read low 0.992 | locus YNL071W, strain lat1, active compounds read low 0.999 | locus YNL153C, strain GIM3, active compounds read low 0.982 | locus YNL183C, strain NPR1, active compounds read low 0.968 | locus YNL209W, strain ssb2, active compounds read low 1 | locus YNL233W, strain BNI4, active compounds read low 1.02 | locus YNL248C, strain rpa49, active compounds read low 0.938 | locus YNL250W, strain rad50, active compounds read low 0.972 | locus YNL271C, strain bni1, active compounds read low 0.976 | locus YNL298W, strain CLA4, active compounds read low 0.976 | locus YNL307C, strain MCK1, active compounds read low 0.982 | locus YNL322C, strain KRE1 (second series), active compounds read low 0.992 | locus YNR049C, strain mso1, active compounds read low 0.988 | locus YNR052C, strain pop2, active compounds read low 0.984 | locus YOL012C, strain htz1 1.19 | locus YOL147C, strain pex11, active compounds read low 0.979 | locus YOR001W, strain rrp6, active compounds read low 0.936 | locus YOR061W, strain CKA2, active compounds read low 0.956 | locus YOR069W, strain VPS5, active compounds read low 0.994 | locus YOR070C, strain gyp1, active compounds read low 0.993 | locus YOR080W, strain dia2, active compounds read low 0.976 | locus YOR083W, strain WHI5, active compounds read low 1.06 | locus YOR106W, strain vam3, active compounds read low 1.06 | locus YOR136W, strain idh2, active compounds read low 0.976 | locus YOR144C, strain elg1, active compounds read low 0.98 | locus YOR184W, strain ser1, active compounds read low 0.953 | locus YOR231W, strain MKK1, active compounds read low 0.996 | locus YOR265W, strain rbl2, active compounds read low 0.991 | locus YOR270C, strain vph1, active compounds read low 0.87 | locus YOR290C, strain snf2, active compounds read low 1.05 | locus YOR316C, strain cot1, active compounds read low 0.981 | locus YPL051W, strain arl3, active compounds read low 0.959 | locus YPL078C, strain atp4, active compounds read low 1.05 | locus YPL106C, strain sse1, active compounds read low 1.04 | locus YPL240C, strain hsp82, active compounds read low 0.976 | locus YPL241C, strain CIN2, active compounds read low 0.986 | locus YPL256C, strain CLN2, active compounds read low 0.995 | locus YPR119W, strain clb2, active compounds read low 0.98 | locus YPR141C, strain kar3, active compounds read low 0.985 | locus YPR163C, strain tif3, active compounds read low 0.983 | locus YPR167C, strain met16, active compounds read low 0.983 | strain wtn01, active compounds read low 0.956
